Results on 88 sequences are retold here after publication PMC10668032, “Altered binding affinity of SIX1-Q177R correlates with enhanced WNT5A and WNT pathway effector expression in Wilms tumor”.

Over roughly 33,000 sequences, “e-score” has its median near -0.053; the highest 2% begin near 0.38. Many of the other results were omitted from the sample, so the highest values are more common in it than they were.

The experiment has as its target T1, SIX1 homeodomain (reference allele) (human, UniProt Q15475 108-198).
T1 sequence: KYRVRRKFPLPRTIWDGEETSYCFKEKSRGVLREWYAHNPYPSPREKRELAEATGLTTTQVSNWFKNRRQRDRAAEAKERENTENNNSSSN
In words: universal protein binding microarray; Universal all-10-mer PBM (8x60K, AMADID 030236), 300 nM GST-tagged protein, Alexa Fluor 488 anti-GST; buffer, salt, pH and temperature not stated (as in Berger); high values mean tight binding. The following applies: protein: ivt; tags: N-terminal GST; dsDNA, one strand shown. The essentials: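 Binding of GST-tagged homeodomains is given as 8-mer E-scores from the Universal PBM Analysis Suite. The proteins were produced by in vitro transcription/translation, quantified by anti-GST western blot against a recombinant GST standard curve, and applied in duplicate at 300 nM final concentration to universal 'all 10-mer' protein binding microarrays (8×60K format).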
With ACGGGGGA, the binding signal was found to be 0.217 ± 0.0264 E-score.
On to AAGATATC, for which the binding signal is 0.445 ± 0.0468 E-score.
Next, CAGATCAG: 0.353 ± 0.0153 E-score; GTGATCTA: 0.2979 ± 0.000552 E-score.
As for ATATCGAA, the binding signal was 0.393 ± 0.0367 E-score.
For the sequence ATATACCG, the binding signal was 0.393 ± 0.00521 E-score.
GAGGAATA: the binding signal was found to be 0.21 ± 0.0309 E-score.
Next, GGGGCGGA: 0.159 ± 0.113 E-score; GATCACCA: 0.334 ± 0.0295 E-score.
Next, ATCCCGAT: 0.378 ± 0.0289 E-score; ACCCGATA: 0.4 ± 0.0453 E-score.
As for GGATACTA, the binding signal is 0.371 ± 0.0235 E-score.
Next, ATATCTGC: 0.346 ± 0.0315 E-score; CTTGATAC: 0.442 ± 0.0251 E-score.
Next, GAAATATC: 0.262 ± 0.0623 E-score.
Take ACCTGCTA: the binding signal was determined as 0.2283 ± 0.000693 E-score.
Next, ACGATCCA: 0.284 ± 0.0277 E-score; GATATACA: 0.384 ± 0.0104 E-score.
Next, TGACCCCA: 0.198 ± 0.0237 E-score.
On to AGCGATCA, for which the binding signal amounted to 0.206 ± 0.0525 E-score.
Next, GAATAATC: 0.209 ± 0.0094 E-score.
As to CCCCGATC, the binding signal turned out to be 0.346 ± 0.0685 E-score.
Next, ACGGATAG: 0.344 ± 0.0201 E-score; AGACACCA: 0.329 ± 0.0244 E-score.
Next, AGTTGTAT: 0.215 ± 0.0407 E-score.
In the case of ACCATATA, the binding signal came out at 0.274 ± 0.008 E-score.
Next, ACATTGAT: 0.154 ± 0.01 E-score; TATATCAA: 0.361 ± 0.0752 E-score; ATCAGATA: 0.378 ± 0.0255 E-score.
Consider ACATCGCA, for which the binding signal was determined as 0.152 ± 0.012 E-score.
Next, CGATAGGA: 0.26 ± 0.0286 E-score.
For the sequence AGGGATCG, the binding signal worked out at 0.386 ± 0.0182 E-score.
With GCCTAATA, the binding signal amounted to 0.167 ± 0.0373 E-score.
With AGGATCCT, the binding signal was found to be 0.385 ± 0.0102 E-score.
ATACTATA: the binding signal came out at 0.371 ± 0.0468 E-score.
Next, AGATAGTG: 0.152 ± 0.0589 E-score; CACCGATC: 0.305 ± 0.0428 E-score.
Next, AGCATATA: 0.239 ± 0.0331 E-score; AGACGATA: 0.363 ± 0.0344 E-score; GCGGGATA: 0.3486 ± 0.00158 E-score.
ACTATCAT: the binding signal is 0.3 ± 0.0715 E-score.
Next, AGCCTATC: 0.192 ± 0.0162 E-score; CGGGATAG: 0.268 ± 0.0112 E-score.
Turning to CTATCCCA, the binding signal was found to be 0.257 ± 0.013 E-score.
Next, GATCGCAA: 0.242 ± 0.0198 E-score; GTATCCAC: 0.3951 ± 0.00369 E-score; CATGGATC: 0.307 ± 0.0322 E-score.
In the case of GATATGGC, the binding signal was found to be 0.418 ± 0.0102 E-score.
As to CTATACGA, the binding signal came to 0.1804 ± 0.000898 E-score.
Regarding ATAGTATA, the binding signal came to 0.29 ± 0.0405 E-score.
For the sequence CTCGTGTA, the binding signal is 0.158 ± 0.00844 E-score.
Next, ACACCATA: 0.302 ± 0.022 E-score; TGGATCAA: 0.3057 ± 0.00301 E-score.
As to GGATCAAA, the binding signal was 0.372 ± 0.0497 E-score.
Turning to TACCTCTA, the binding signal stood at 0.204 ± 0.0372 E-score.
Next, ATAGGATG: 0.211 ± 0.00535 E-score; GATATCAC: 0.476 ± 0.018 E-score.
Next, ACCGACAC: 0.2857 ± 0.000453 E-score; GTAGGCCA: 0.17 ± 0.0671 E-score; ATACAATG: 0.248 ± 0.00431 E-score.
Next, AGTGATCG: 0.25 ± 0.00845 E-score; ACCATGAT: 0.269 ± 0.0126 E-score; AAACCCAT: 0.169 ± 0.00646 E-score.
Turning to CGGTGTCA, the binding signal came out at 0.471 ± 0.00725 E-score.
Next, CGCCGATA: 0.376 ± 0.0145 E-score; ATCACCCG: 0.397 ± 0.0282 E-score.
As for CCAATTAG, the binding signal is 0.188 ± 0.014 E-score.
AATTGATC: the binding signal was 0.291 ± 0.0151 E-score.
As for ATATCGTG, the binding signal amounted to 0.376 ± 0.0365 E-score.
Regarding AATACGGT, the binding signal turned out to be 0.231 ± 0.00828 E-score.
Take CAGGATAG: the binding signal was 0.315 ± 0.00491 E-score.
Next, GATCGGGA: 0.314 ± 0.0357 E-score; AGGGATCA: 0.4493 ± 0.00351 E-score.
AGTATATA: the binding signal was determined as 0.306 ± 0.0599 E-score.
Next, AAGGGTAA: 0.173 ± 0.0225 E-score.
Next, CAAATATC: 0.21 ± 0.0519 E-score.
Take TATACGAA: the binding signal came out at 0.164 ± 0.00791 E-score.
On to AGGTGGAT, for which the binding signal worked out at 0.305 ± 0.034 E-score.
Next, ATCCATTC: 0.287 ± 0.0196 E-score.
Next, CTACGATC: 0.233 ± 0.0113 E-score.
Next, ACACGGGT: 0.23 ± 0.0432 E-score; ATACCGAA: 0.329 ± 0.0172 E-score.
For GGTGTTAA, the binding signal came out at 0.301 ± 0.0173 E-score.
As to ATGATCAT, the binding signal is 0.246 ± 0.029 E-score.
On to AAGTATCA, for which the binding signal was 0.461 ± 0.0304 E-score.
For CATCCCCC, the binding signal worked out at 0.199 ± 0.0656 E-score.
Next, CATGATCA: 0.177 ± 0.0294 E-score; GGATCACC: 0.438 ± 0.0243 E-score.
